This is part of a sample that, as a whole, favours compounds with a hit. Of some 83,000 tested, about 20% had one in any assay.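 Percent growth is the endpoint: 0 to 100 indicates growth inhibition (40 means 60% inhibition), 0 means no net growth, and negative values indicate cell death.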 Values without a mark were called inactive. Activity calls are given as the source filed them. The calls were made as follows: active = growth percent below 10; inactive = the rest.

Some test systems named below: DU-145 prostate; K-562 leukemia; MALME-3M melanoma; MDA-MB-231 breast; RXF 393 renal; SF-268 CNS; SF-295 CNS; SF-539 CNS; UACC-257 melanoma; M14 melanoma; HCT-15 colon; HT29 colon; SNB-75 CNS; SNB-19 CNS; U251 CNS; PC-3 prostate; SK-MEL-5 melanoma; UACC-62 melanoma; LOX IMVI melanoma; SK-MEL-28 melanoma.
What all share (experiment): NCI-60 one-dose screen, 48 h (100 = growth as untreated, 0 = no growth, -100 = all killed)
Common to all, as to conditions: 10 µM unless noted

As to `CCCCSc1ncnc2c1ncn2C1CCCCO1` (stereo not given), the growth in the experiment on DU-145 prostate is 121%; in the experiment on K-562 leukemia, 97%; in the experiment with MALME-3M melanoma, 115%; in the experiment on MDA-MB-231 breast, 110%; in the experiment on RXF 393 renal, 120%; in the experiment on SF-268 CNS, 106%. For the same molecule, the growth in the experiment on SF-295 CNS was 111%; with SF-539 CNS, 104%; in the experiment with UACC-257 melanoma, 108%; in the experiment on M14 melanoma, 103%; in the experiment on HCT-15 colon, 102%; with HT29 colon, 109%. For the same molecule, the growth in the experiment on SNB-75 CNS is 104%; in the experiment with SNB-19 CNS, 103%; in the experiment on U251 CNS, 99.9%; in the experiment with PC-3 prostate, 99.5%; in the experiment on SK-MEL-5 melanoma it was 104%; in the experiment with UACC-62 melanoma, 99.6%. In addition, the growth in the experiment with LOX IMVI melanoma is 101%; in the experiment on SK-MEL-28 melanoma it was 119%.
On to `Cc1ccc(Nc2cccc3ccccc23)cc1`, for which the growth in the experiment with DU-145 prostate was 109%; in the experiment on K-562 leukemia, 63%; in the experiment with MALME-3M melanoma it was 94.2%; in the experiment on MDA-MB-231 breast it was 88.5%; in the experiment on RXF 393 renal it was 91.2%; in the experiment with SF-268 CNS, 92.4%. Besides, the growth is 112% with SF-295 CNS; 99.8% in the experiment on SF-539 CNS; 86.4% with UACC-257 melanoma; 89.6% with M14 melanoma; 79.1% in the experiment with HCT-15 colon; 83.9% in the experiment on HT29 colon. In addition, the growth is 79.7% with SNB-75 CNS; 90.3% in the experiment with SNB-19 CNS; 90.8% with U251 CNS; 73.9% in the experiment with PC-3 prostate; 96.1% with SK-MEL-5 melanoma; 85.4% in the experiment on UACC-62 melanoma. For the same molecule, the values for the growth in the experiment with LOX IMVI melanoma and with SK-MEL-28 melanoma were 79.9% and 98.5%, respectively.
Regarding `O=C(/C=C/c1ccco1)c1ccccc1O`, the growth was 108% in the experiment with DU-145 prostate; 117% with K-562 leukemia; 121% in the experiment with MALME-3M melanoma; 111% in the experiment with MDA-MB-231 breast; 92.4% in the experiment on RXF 393 renal; 99.4% with SF-268 CNS. Further, the growth in the experiment with SF-295 CNS is 110%; in the experiment with SF-539 CNS, 98.2%; in the experiment with UACC-257 melanoma, 112%; with M14 melanoma, 105%; in the experiment on HCT-15 colon, 93.1%; in the experiment with HT29 colon, 112%. For the same molecule, the growth in the experiment on SNB-75 CNS is 108%; with SNB-19 CNS it was 102%; in the experiment on U251 CNS, 109%; in the experiment on PC-3 prostate, 95.9%; with SK-MEL-5 melanoma, 111%; with UACC-62 melanoma, 103%. Also, the growth in the experiment with LOX IMVI melanoma is 95.2%; with SK-MEL-28 melanoma, 111%.
As for `CCCCCCCCCCCCCCCCCC(=O)OCCCCCCCCCCCCC`, the growth in the experiment with DU-145 prostate was 117%; with K-562 leukemia, 119%; in the experiment on MALME-3M melanoma, 130%; in the experiment with MDA-MB-231 breast, 135%; in the experiment with RXF 393 renal, 109%; in the experiment on SF-268 CNS, 106%. For the same molecule, the growth in the experiment with SF-295 CNS is 117%; with SF-539 CNS, 101%; with UACC-257 melanoma it was 108%; in the experiment with M14 melanoma, 114%; in the experiment with HCT-15 colon it was 108%; in the experiment on HT29 colon, 103%. In addition, the growth in the experiment with SNB-75 CNS is 104%; with SNB-19 CNS, 113%; in the experiment on U251 CNS it was 108%; in the experiment with PC-3 prostate, 102%; in the experiment with SK-MEL-5 melanoma, 114%; in the experiment with UACC-62 melanoma, 113%. Also, the growth in the experiment on LOX IMVI melanoma is 103%; in the experiment with SK-MEL-28 melanoma, 125%.
Consider `CN(C)CCNC(=O)n1cc(-c2ccncc2)c(-c2cc(O)cc(Cl)c2)n1`, for which the growth in the experiment on DU-145 prostate is 102%; with K-562 leukemia, 74.8%; in the experiment with MALME-3M melanoma it was 6.11% (active); in the experiment on MDA-MB-231 breast, 88.6%; in the experiment with RXF 393 renal, 84.4%; in the experiment on SF-268 CNS, 96.8%. The growth is 117% in the experiment with SF-295 CNS; 82.5% in the experiment on SF-539 CNS; 40.6% in the experiment with UACC-257 melanoma; 27.6% with M14 melanoma; 77.1% with HCT-15 colon; 88.5% in the experiment on HT29 colon. Besides, the growth in the experiment with SNB-75 CNS was 103%; with SNB-19 CNS, 106%; with U251 CNS, 81.6%; with PC-3 prostate, 112%; with SK-MEL-5 melanoma, 77.3%; in the experiment with UACC-62 melanoma, 36.4%. Besides, the results for the growth in the experiment with LOX IMVI melanoma and in the experiment with SK-MEL-28 melanoma were 76.3% and 35.2%, respectively.
On to `O=C1Nc2ccc(Br)cc2/C1=N/c1nc(-c2ccccc2)cs1`, for which the growth in the experiment with DU-145 prostate was 89.3%; in the experiment on K-562 leukemia, 82.4%; in the experiment with MALME-3M melanoma, 101%; with MDA-MB-231 breast it was 77%; with RXF 393 renal it was 91.7%; with SF-268 CNS it was 79.5%. Besides, the growth with SF-295 CNS was 102%; in the experiment on SF-539 CNS it was 98.6%; in the experiment with UACC-257 melanoma, 78.2%; in the experiment with M14 melanoma, 87.5%; with HCT-15 colon it was 94.9%; with HT29 colon, 91.7%. Further, the growth in the experiment on SNB-75 CNS is 79%; in the experiment with SNB-19 CNS it was 96.2%; in the experiment on U251 CNS, 92.9%; in the experiment with PC-3 prostate, 62.3%; in the experiment with SK-MEL-5 melanoma it was 77.5%; in the experiment on UACC-62 melanoma, 80.5%. Besides, the figures for the growth in the experiment with LOX IMVI melanoma and with SK-MEL-28 melanoma were 92% and 95%, respectively.
For the molecule `COc1ccc(/C(C)=N/NC(=O)c2ccc(S(C)(=O)=O)cc2)cc1OC`, the growth in the experiment with DU-145 prostate was 95.7%; with K-562 leukemia it was 69.5%; in the experiment with MALME-3M melanoma it was 98.1%; in the experiment with MDA-MB-231 breast, 103%; in the experiment with RXF 393 renal, 114%; in the experiment on SF-268 CNS, 102%. Besides, the growth in the experiment with SF-295 CNS was 98.3%; with SF-539 CNS, 99.1%; with UACC-257 melanoma, 96.3%; in the experiment with M14 melanoma it was 97.4%; with HCT-15 colon it was 97.9%; with HT29 colon it was 117%. Besides, the growth in the experiment with SNB-75 CNS is 85.9%; with SNB-19 CNS, 105%; in the experiment on U251 CNS, 104%; in the experiment on PC-3 prostate it was 99.3%; with SK-MEL-5 melanoma, 106%; with UACC-62 melanoma, 102%. In addition, the growth was 106% in the experiment with LOX IMVI melanoma and 105% with SK-MEL-28 melanoma.
Take `CC(=O)NC1C(O[C@H]2C[C@H]3[C@@H]4CC=C5C[C@@H](O)CC[C@]5(C)[C@H]4CC[C@]3(C)[C@H]2[C@H](C)C(=O)CCC(C)C)OCC(O)C1O` (stereo not given in full): the growth is 57.7% in the experiment with DU-145 prostate; 0.56% (active) with K-562 leukemia; 34.7% in the experiment on MALME-3M melanoma; 59.9% in the experiment with MDA-MB-231 breast; -43.2% (active) with RXF 393 renal; 31% in the experiment with SF-268 CNS. For the same molecule, the growth in the experiment with SF-295 CNS was -53.2% (active); with SF-539 CNS, -26.2% (active); with UACC-257 melanoma it was -15.5% (active); in the experiment with M14 melanoma it was -22.2% (active); with HCT-15 colon it was 30.5%; with HT29 colon, 36.8%. Moreover, the growth is 37.8% in the experiment with SNB-75 CNS; 57.5% in the experiment on SNB-19 CNS; 28% with U251 CNS; 26.5% in the experiment on PC-3 prostate; 24.8% with SK-MEL-5 melanoma; -20.3% (active) in the experiment with UACC-62 melanoma. Also, the growth in the experiment with LOX IMVI melanoma is 27.2%; in the experiment with SK-MEL-28 melanoma, -14.3% (active).
